# Source: PubChem BioAssay (National Center for Advancing Translational Sciences (NCATS))
# The list is not random: actives were taken first. Their share in the collection is about 21%.
# Sm TGR inh: qHTS Assay for the Inhibitors of Schistosoma Mansoni Peroxiredoxins; Schistosoma mansoni thioredoxin glutathione reductase (TGR), Q962Y6; purified TGR, DTNB reduction, TNB absorbance 405 nm; Potency, µM (titrated, usually from 114 µM), for inactives: at the top dose activity change, negative = inhibition, most hits filed as inhibitors; 360,000 compounds, 3% hits; also: potency is read from the fitted curve at half-maximal effect; % is scaled to controls: 0 for no effect and ±100 for the full control effect; nearly all actives have a fitted effect of over 60% in size
#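 First, TGR (20 nM dispensed) and NADPH were mixed with compound. Second, a 15 min room-temperature incubation followed. Third, further NADPH and then DTNB were added to start the reaction. Finally, TNB absorbance was monitored kinetically.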
# Cycloheximide cs: Cycloheximide Counterscreen for Small Molecule Inhibitors of Shiga Toxin; 300,000 compounds, 12% hits; max response, %; cell reporter, cycloheximide protein synthesis inhibition counterscreen; in the data active = max response mostly above about 13%, no sharp cut-off; inactive = mostly below about 14%; also: read at 38.3 µM for the half of the compounds with a filed dose; 0% is about no effect
# NS1 function inh: qHTS Assay for Inhibitors of Influenza NS1 Protein Function; Potency, µM (titrated, usually from 46.1 µM), for inactives: at the highest dose activity, positive = more growth; 270,000 compounds, 0.4% hits; calls by dose curve; also: potency is read from the fitted curve at half-maximal effect; actives are rising curves; nearly all actives have a fitted effect of over 50% in size
#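 S. cerevisiae expressing influenza A NS1, grown in glucose, washed, then diluted 1:100 into pH 6.0 -URA galactose medium with 23 nl compound. Growth recovery read as OD600; NS1-free strain serves as control.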
# Pf growth 48h: Primary qHTS for delayed death inhibitors of the malarial parasite plastid, 48 hour incubation. P. falciparum luciferase growth in erythrocytes, 48 h. Potency, µM (top dose mostly 28.7 µM), for the others: top-dose activity change, negative = inhibition, most hits filed as inhibitors. 310,000 compounds, 5.9% hits. AID 504832, 2011; also: potency is read from the fitted curve at half-maximal effect; % is scaled to controls: 0 for no effect and ±100 for the full control effect
#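 Compounds are pin-transferred into medium, infected erythrocytes (2% hematocrit, 0.1% parasitemia final) are added, and plates sit one parasite generation at 37 C in 5% CO2. Detection reagent is then added and luminescence measured.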
# Shiga toxin inh: A qHTS for Small Molecule Inhibitors of Shiga Toxin; Vero cells, Shiga toxin protein synthesis inhibition reporter; inhibition, % at 38.7 µM; 290,000 compounds, 9.2% hits; AID 2315, 2010; in the data active = inhibition mostly above about 28%, no sharp cut-off; inactive = mostly below about 43%; also: 0% is about no effect
# Pf growth 96h: Primary qHTS for delayed death inhibitors of the malarial parasite plastid, 96 hour incubation; P. falciparum luciferase reporter growth, 96 h; Potency, µM (highest dose often 28.7 µM), without a hit: at the highest dose activity change, negative = inhibition, actives largely listed as inhibitors; 320,000 compounds, 6.9% hits; AID 504834, 2011; also: potency is read from the fitted curve at half-maximal effect; % is scaled to controls: 0 for no effect and ±100 for the full control effect
#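 Erythrocytes infected with luciferase-expressing P. falciparum were dispensed at 2% hematocrit and 0.05% parasitemia (final), then incubated with compounds 96 hours at 37 C in 5% CO2. Luminescence after detection reagent addition reported growth.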
# Starred values were filed as active, the others as inactive; i = inactive; ? = inconclusive; . = no result shown; ! = not active in a repeat; [ ] = remark or other dose. Unless noted, calls follow the shape of the dose curve; as a rule, active = well fitted curve in the direction sought with a large enough effect; inconclusive = small, poorly fitted or top-dose-only effect, or another doubt; inactive = no such curve, though single readings can be large; an effect the other way counts as inactive or inconclusive.
SMILES,Sm TGR inh,Cycloheximide cs,NS1 function inh,Pf growth 48h,Shiga toxin inh,Pf growth 96h
CN(CC(=O)Nc1ccc(F)cc1)C(=O)COc1ccccc1Cc1ccccc1,-12%,.,.,?,.,5.2µM*
COc1ccccc1C(=O)NNC(=O)C1CC=CCC1 (centres undefined),0%,25*,-14%,80%,34,?
COCCN(C(=O)COC(=O)CSc1ccc(Cl)cc1)c1c(N)n(Cc2ccccc2)c(=O)[nH]c1=O,1%,.,.,9%,.,3%
Cc1ccc(N2CCN(C(=O)c3cc4cc5ccc(C)cc5nc4s3)CC2C)cc1 (centres undefined),0%,.,.,.,.,.
CCCCN(C(=O)Cn1ncc(Cl)c(Cl)c1=O)c1c(N)n(CC(C)C)c(=O)[nH]c1=O,4.5µM*,-2,3%,0%,-3,-22%
Cn1cnc2c(N/N=C/c3cccs3)ncnc21,4%,31*,2%,124%,38*,102%
O=C(NCc1ccco1)C1(c2ccc(Br)cc2)CCCC1,-27%,7,-51%,.,3,-1%
CCS(=O)(=O)c1ncc(Cl)c(C(=O)Nc2ccccc2OC)n1,0%,11,1%,18%,.,45%
Cc1cccc2sc(N(Cc3cccnc3)C(=O)CCc3ccccc3)nc12,6%,.,.,.,.,.
O=C(CN1C(=O)c2ccc(Br)cc2C1=O)NCC1CCCO1 (centres undefined),9%,8,22%,7%,-6,48%
CC1CCN(C(=O)CCCC(=O)O)CC1,0%,-1,-7%,2%,-7,23%
COc1ccc(C(=O)N2CCCCCCC2)cc1OC1CCN(C(C)C)CC1,-24%,5,-4%,12%,-7,3.7µM*
COc1ccc(C(=O)c2ccc(OC)c(OC)c2)cc1OC,2%,-4,-15%,-8%,16,24%
Cc1cccc(OCC(=O)NCc2ccc3c(c2)CCN3C(=O)c2ccc(Cl)cc2)c1,3%,.,.,.,.,.
O=S(=O)(c1cccc(C(F)(F)F)c1)N1CCN(c2nnnn2-c2ccccc2)CC1,4%,-3,0%,-2%,-6,8.3µM*
COc1cc(CNC2CCCC2)cc(Br)c1OCC(=O)Nc1ccccc1C,.,-6,-1%,?,-15,49%
COc1cccc2cc(-c3nnc(SCC(=O)Nc4ccc(NC(C)=O)cc4)n3C)oc12,-15%,-3,-1%,15%,-12,-8%
O=C1CC(N2CCN(c3ncccn3)CC2)C(=O)N1CCc1ccccc1 (centres undefined),.,7,1%,16%,12,?
Cc1ccc(C)c(OCC(=O)NCC(C)C)c1C,1%,-3,0%,11%,-16,-17%
Cc1cc(NC(=O)CN2CCCC(C)C2)no1 (centres undefined),4%,13*,1%,70%,49*,19%
CN(C(=O)c1ccc(NC(=O)Cc2cccc(NC(=O)C3CCCN(C(=O)C4CCCCC4)C3)c2)cc1)C1CCCC1 (centres undefined),-2%,.,.,?,.,?
COC(=O)[C@@]1(Cc2ccc(F)cc2)[C@H]2c3cc(C(=O)N(C)C)n(Cc4ccccc4)c3C[C@H]2CN1C(=O)c1ccccc1,-24%,-3,13%,2.9µM*,-11,3.3µM*
COc1ccc(C(NC(=O)CN2C(=O)NC3(CCc4ccccc43)C2=O)c2ccccc2)cc1 (centres undefined),-8%,.,.,12µM*,.,?
CCn1c(SCC(=O)N2CCCC2)nc2ccccc21,8%,1,.,22%,4,29%
Cc1ccc(-c2nnc3c4ccccc4c(-c4ccccc4)nn23)cc1,7%,.,.,.,.,.
SMILES,Sm TGR inh,Cycloheximide cs,NS1 function inh,Pf growth 48h,Shiga toxin inh,Pf growth 96h
C=CCN1CCN(C(=O)c2cc3c(s2)CCCC3)CC1,-30%,15*,18%,117%,59,7%
O=C(c1cc(-c2cccc(Cl)c2)on1)N1CCc2ccccc2C1,-4%,-1,1%,14%,-7,-15%
CC1CCN(Cc2nnc(-c3cccc(Br)c3)o2)CC1,-3%,34*,5%,11%,32*,13%
COc1ccc(NC(=O)C/C(C)=N/NC(=O)C2CCCCC2)c([N+](=O)[O-])c1,-3%,7,6%,31%,8,10µM*
Cc1ccc(SC(=O)c2c(C)noc2-c2cc(C)on2)cc1,7.9µM*,-2,-48%,5%,2,-4%
O=C(Nc1ccc(S(=O)(=O)N2CCCCCC2)cc1)c1cc(=O)c2ccccc2o1,0%,.,.,.,.,.
C=CCNC(=O)C1CC2Cn3c(nc4cc5ccccc5cc43)C2N1C (centres undefined),0%,41*,?,-6%,38*,?
COc1cc(NCc2ccc3nc(N)nc(N)c3c2C)cc(OC)c1OC,.,0,.,0.006µM*,-2,0.0048µM*
Cc1ccnc(NC(=O)C2CCCN(c3ncnc4c3nc3n4CCCCC3)C2)c1 (centres undefined),-3%,9,9%,-3%,-10,10µM*
Cc1ccc2[nH]c(CCN(C)C)c(CN3CCOCC3)c2c1,-32%,.,.,13µM*,.,2.3µM*
COc1cc(NC(=O)c2ccccn2)cc(OC)c1OC,1%,11,.,17%,-4,2%
COc1ccc(C2/C=C\CN(C(=O)Nc3ccccc3-c3ccccc3)CC(=O)N2Cc2ccc(F)cc2)cc1 (centres undefined),16%,62*!,?,13µM*,152*!,13µM*
O=C(Nc1ccc2nc(-c3ccc(Br)o3)[nH]c2c1)c1ccco1,0%,24*,-119%,?,74*,.
COC(=O)c1cccc(Cn2c(Cl)c(/C=N/NC(=O)c3ccccc3Cl)sc2=O)c1,?,-4,16%,?,-8,4.7µM*
CCOc1ccccc1NC(=O)Nc1ccc(CC#N)cc1,12%,17*,-11%,7%,28,15%
Cc1ccc(-n2c(=O)c3c4c(sc3n(CC(=O)C(C)(C)C)c2=O)CCCCC4)cc1C,-1%,.,.,.,.,.
NC(=O)[C@@H]1CCCNc2c(I)cc([N+](=O)[O-])cc2C(=O)N[C@@H](CCC(=O)O)C(=O)N[C@@H](CO)C(=O)N1,-8%,-4,4%,9%,-24,13%
Cc1sc2nc(-c3cccs3)nc(N3CCCN(C)CC3)c2c1C,45µM*,5,-7%,10µM*,33,?
CCN(Cc1ccccc1)C(c1cccc(C#N)c1)c1nnnn1C(C)(C)C (centres undefined),-13%,10,-18%,10µM*,-1,?
CCC(=O)Oc1ccc(-c2cnc3ccccc3n2)cc1,12%,32*,-43%,28%,60,317%
COc1ccc(NC(=O)c2cc(S(=O)(=O)N3CCCCC3)c[nH]2)cc1,9%,-2,-11%,?,5,5%
Cc1ccc(Nc2ncccc2C(=O)O)cc1C,10%,21*,-26%,39%,92*,87%
O=C(Nc1cccc(F)c1)c1cc(S(=O)(=O)N2CCOCC2)ccc1N1CCCC1,0%,.,.,?,.,?
CCOC(=O)Cn1nnnc1C(C(C)C)N(Cc1cc2c(C)cc(C)cc2[nH]c1=O)C1CCCC1 (centres undefined),?,3,-4%,6.6µM*,-6,10%
